Laboratory results published in the supplement of paper PMC10037445.
Whole data set: some 2,900 compounds, median “NF-kB SEAP reporter activity, fold change vs agonist alone” near 0.99, cut for the highest 2% near 2.6. The entries come from a sample that favours the highest values as a whole.

Columns and labels:
RAW-Dual [1] = experiment: NF-kB SEAP reporter activity, fold change vs agonist alone; higher = enhanced NF-kB activity
Method in brief: (§1)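 RAW-Dual macrophages (50,000 cells/well in DMEM, 384-well plates) received 50 nL of library stock by pin tool, then a PRR agonist 1 h later, and were kept at 37 °C, 5% CO2. After 20 hours, supernatant was read for IRF by QuantiLuc luminescence and for NF-κB by QuantiBlue absorbance at 620 nm. Reporter activity is fold change over agonist-alone wells. Cytotoxic wells had IncuCyte confluency below 70% of agonist controls in both mask sets.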

RAW-Dual [2] = experiment: NF-kB SEAP reporter activity, fold change vs agonist alone; cytotoxicity flag (confluency mask): not cytotoxic; higher = enhanced NF-kB activity
Method in brief: as §1

RAW-Dual [3] = experiment: NF-kB SEAP reporter activity, fold change vs agonist alone; cytotoxicity flag (confluency mask): cytotoxic (confluency <70% of control); higher = enhanced NF-kB activity
Method in brief: as §1

[4] = library stock concentration (final ~1000-fold dilution): 10 mM, cytotoxicity flag (confluency mask): not cytotoxic, agonist: Imiquimod (TLR7) […]
[5] = library stock concentration (final ~1000-fold dilution): 10 mM, cytotoxicity flag (confluency mask): not cytotoxic, agonist: MPLA (TLR4) […]
[6] = agonist: ODN 1826 (TLR9) 0.5 ug/mL
[7] = agonist: Pam2CSK4 (TLR2/6) 0.1 ug/mL
[8] = agonist: Pam3CSK4 (TLR2/1) 0.1 ug/mL
[9] = library stock concentration (final ~1000-fold dilution): 10 mM, cytotoxicity flag (confluency mask): cytotoxic (confluency <70% of control), agonist: Imiquimod (TLR7) […]
[10] = library stock concentration (final ~1000-fold dilution): 10 mM, cytotoxicity flag (confluency mask): cytotoxic (confluency <70% of control), agonist: MPLA (TLR4) […]

## CCOC1OC(=O)CC1NC(=O)C1CCCN1C(=O)C(NC(=O)c1ccc(N)c(Cl)c1)C(C)(C)C (stereo not drawn)
RAW-Dual [1]; [4]
  NF-kB SEAP reporter activity: 0.911
RAW-Dual [1]; [5]
  NF-kB SEAP reporter activity: 0.995

## CCOC1OC(=O)CC1NC(=O)C1CCCN1C(=O)C(NC(=O)c1ccc(N)c(Cl)c1)C(C)(C)C (stereo not drawn) (library stock concentration (final ~1000-fold dilution): 10 mM)
RAW-Dual [2]; agonist: LPS (TLR4) 0.1 ug/mL
  NF-kB SEAP reporter activity: 0.973
RAW-Dual [2]; [6]
  NF-kB SEAP reporter activity: 1
RAW-Dual [2]; [7]
  NF-kB SEAP reporter activity: 1
RAW-Dual [2]; [8]
  NF-kB SEAP reporter activity: 0.976

## N#CC1CC2CC2N1C(=O)C(N)C12CC3CC(CC(O)(C3)C1)C2 (stereo not drawn) (library stock concentration (final ~1000-fold dilution): 10 mM)
RAW-Dual [2]; agonist: LPS (TLR4) 0.1 ug/mL
  NF-kB SEAP reporter activity: 1.1
RAW-Dual [2]; [6]
  NF-kB SEAP reporter activity: 0.964
RAW-Dual [2]; [7]
  NF-kB SEAP reporter activity: 0.892
RAW-Dual [2]; [8]
  NF-kB SEAP reporter activity: 1.05

## N#CC1CC2CC2N1C(=O)C(N)C12CC3CC(CC(O)(C3)C1)C2 (stereo not drawn)
RAW-Dual [1]; [4]
  NF-kB SEAP reporter activity: 0.914
RAW-Dual [1]; [5]
  NF-kB SEAP reporter activity: 0.875

## CCn1c(-c2nonc2N)nc2c(C#CC(C)(C)O)ncc(OCC3CCCNC3)c21 (stereo not drawn)
RAW-Dual [1]; [4]
  NF-kB SEAP reporter activity: 1.87
RAW-Dual [1]; [5]
  NF-kB SEAP reporter activity: 1.95

## CCn1c(-c2nonc2N)nc2c(C#CC(C)(C)O)ncc(OCC3CCCNC3)c21 (stereo not drawn) (library stock concentration (final ~1000-fold dilution): 10 mM)
RAW-Dual [2]; agonist: LPS (TLR4) 0.1 ug/mL
  NF-kB SEAP reporter activity: 1.91
RAW-Dual [2]; [6]
  NF-kB SEAP reporter activity: 0.943
RAW-Dual [2]; [7]
  NF-kB SEAP reporter activity: 1.73
RAW-Dual [2]; [8]
  NF-kB SEAP reporter activity: 1.89

## CC(C)Cc1ccc(C(C)C(=O)O)cc1.NCCCCC(N)C(=O)O (stereo not drawn) (library stock concentration (final ~1000-fold dilution): 10 mM water)
RAW-Dual [2]; agonist: LPS (TLR4) 0.1 ug/mL
  NF-kB SEAP reporter activity: 1.42
RAW-Dual [2]; [6]
  NF-kB SEAP reporter activity: 1.2
RAW-Dual [2]; [7]
  NF-kB SEAP reporter activity: 1.54
RAW-Dual [2]; [8]
  NF-kB SEAP reporter activity: 1.39

## CC(C)Cc1ccc(C(C)C(=O)O)cc1.NCCCCC(N)C(=O)O (stereo not drawn)
RAW-Dual [1]; library stock concentration (final ~1000-fold dilution): 10 mM water, cytotoxicity flag (confluency mask): not cytotoxic, agonist: Imiquimod (TLR7) […]
  NF-kB SEAP reporter activity: 0.969
RAW-Dual [1]; library stock concentration (final ~1000-fold dilution): 10 mM water, cytotoxicity flag (confluency mask): not cytotoxic, agonist: MPLA (TLR4) […]
  NF-kB SEAP reporter activity: 1.08

## CCCCc1nc(-c2ccc(OCCCN(CC)CC)cc2)cn1-c1ccc(Oc2ccc(Cl)cc2)cc1
RAW-Dual [1]; [9]
  NF-kB SEAP reporter activity: 1.53
RAW-Dual [1]; [10]
  NF-kB SEAP reporter activity: 1.02

## CCCCc1nc2cc(/C=C/C(=O)NO)ccc2n1CCN(CC)CC
RAW-Dual [1]; [9]
  NF-kB SEAP reporter activity: 2.43
RAW-Dual [1]; [10]
  NF-kB SEAP reporter activity: 2.67

## CCCCc1nc2cc(/C=C/C(=O)NO)ccc2n1CCN(CC)CC (library stock concentration (final ~1000-fold dilution): 10 mM)
RAW-Dual [3]; agonist: LPS (TLR4) 0.1 ug/mL
  NF-kB SEAP reporter activity: 4.93
RAW-Dual [3]; [6]
  NF-kB SEAP reporter activity: 1.54
RAW-Dual [3]; [7]
  NF-kB SEAP reporter activity: 0.93
RAW-Dual [3]; [8]
  NF-kB SEAP reporter activity: 1.99

## CCCCc1nc(-c2ccc(OCCCN(CC)CC)cc2)cn1-c1ccc(Oc2ccc(Cl)cc2)cc1 (library stock concentration (final ~1000-fold dilution): 10 mM)
RAW-Dual [3]; agonist: LPS (TLR4) 0.1 ug/mL
  NF-kB SEAP reporter activity: 0.281
RAW-Dual [3]; [6]
  NF-kB SEAP reporter activity: 0.683
RAW-Dual [3]; [7]
  NF-kB SEAP reporter activity: 0.225
RAW-Dual [3]; [8]
  NF-kB SEAP reporter activity: 0.192

## CN1C2CCC1CC(OC(c1ccccc1)c1ccccc1)C2.CS(=O)(=O)O (stereo not drawn) (library stock concentration (final ~1000-fold dilution): 10 mM)
RAW-Dual [2]; agonist: LPS (TLR4) 0.1 ug/mL
  NF-kB SEAP reporter activity: 1.24
RAW-Dual [2]; [6]
  NF-kB SEAP reporter activity: 0.721
RAW-Dual [2]; [7]
  NF-kB SEAP reporter activity: 0.896
RAW-Dual [2]; [8]
  NF-kB SEAP reporter activity: 1.02

## CN1C2CCC1CC(OC(c1ccccc1)c1ccccc1)C2.CS(=O)(=O)O (stereo not drawn)
RAW-Dual [1]; [4]
  NF-kB SEAP reporter activity: 1.89
RAW-Dual [1]; [5]
  NF-kB SEAP reporter activity: 1.29

## CC(NC(=O)CCC(F)(F)F)C(=O)NC1C(=O)N(CCO)c2ncccc2-c2ccccc21 (stereo not drawn)
RAW-Dual [1]; [4]
  NF-kB SEAP reporter activity: 0.822
RAW-Dual [1]; [5]
  NF-kB SEAP reporter activity: 1.06

## CC(NC(=O)CCC(F)(F)F)C(=O)NC1C(=O)N(CCO)c2ncccc2-c2ccccc21 (stereo not drawn) (library stock concentration (final ~1000-fold dilution): 10 mM)
RAW-Dual [2]; agonist: LPS (TLR4) 0.1 ug/mL
  NF-kB SEAP reporter activity: 1.05
RAW-Dual [2]; [6]
  NF-kB SEAP reporter activity: 0.863
RAW-Dual [2]; [7]
  NF-kB SEAP reporter activity: 0.99
RAW-Dual [2]; [8]
  NF-kB SEAP reporter activity: 1.16

## CNCCCC12CCC(c3ccccc31)c1ccccc12.Cl
RAW-Dual [1]; [4]
  NF-kB SEAP reporter activity: 1.4
RAW-Dual [1]; [5]
  NF-kB SEAP reporter activity: 1.37

## CNCCCC12CCC(c3ccccc31)c1ccccc12.Cl (library stock concentration (final ~1000-fold dilution): 10 mM)
RAW-Dual [2]; agonist: LPS (TLR4) 0.1 ug/mL
  NF-kB SEAP reporter activity: 1.55
RAW-Dual [2]; [6]
  NF-kB SEAP reporter activity: 0.443
RAW-Dual [2]; [7]
  NF-kB SEAP reporter activity: 0.537
RAW-Dual [2]; [8]
  NF-kB SEAP reporter activity: 0.603

## CC(=O)c1ccc2c(c1)c1cc(C(C)=O)ccc1n2CCNC(C)C.Cl (library stock concentration (final ~1000-fold dilution): 10 mM)
RAW-Dual [3]; agonist: LPS (TLR4) 0.1 ug/mL
  NF-kB SEAP reporter activity: 0.329
RAW-Dual [3]; [6]
  NF-kB SEAP reporter activity: 0.209
RAW-Dual [3]; [7]
  NF-kB SEAP reporter activity: 0.0686
RAW-Dual [3]; [8]
  NF-kB SEAP reporter activity: 0.155

## CC(=O)c1ccc2c(c1)c1cc(C(C)=O)ccc1n2CCNC(C)C.Cl
RAW-Dual [1]; [9]
  NF-kB SEAP reporter activity: 0.156
RAW-Dual [1]; [10]
  NF-kB SEAP reporter activity: 0.26

## CC1(C)OC2COC3(COS(N)(=O)=O)OC(C)(C)OC3C2O1 (stereo not drawn)
RAW-Dual [1]; [4]
  NF-kB SEAP reporter activity: 0.928
RAW-Dual [1]; [5]
  NF-kB SEAP reporter activity: 0.824

## CC1(C)OC2COC3(COS(N)(=O)=O)OC(C)(C)OC3C2O1 (stereo not drawn) (library stock concentration (final ~1000-fold dilution): 10 mM)
RAW-Dual [2]; agonist: LPS (TLR4) 0.1 ug/mL
  NF-kB SEAP reporter activity: 0.898
RAW-Dual [2]; [6]
  NF-kB SEAP reporter activity: 1.01
RAW-Dual [2]; [7]
  NF-kB SEAP reporter activity: 0.955
RAW-Dual [2]; [8]
  NF-kB SEAP reporter activity: 1.12

## COc1c(O)c(C)cc2c1C(=O)c1c(O)cccc1C2=O (library stock concentration (final ~1000-fold dilution): 10 mM)
RAW-Dual [2]; agonist: LPS (TLR4) 0.1 ug/mL
  NF-kB SEAP reporter activity: 1.19
RAW-Dual [2]; [6]
  NF-kB SEAP reporter activity: 1.02
RAW-Dual [2]; [7]
  NF-kB SEAP reporter activity: 1.04
RAW-Dual [2]; [8]
  NF-kB SEAP reporter activity: 1.01

## COc1c(O)c(C)cc2c1C(=O)c1c(O)cccc1C2=O
RAW-Dual [1]; [4]
  NF-kB SEAP reporter activity: 0.981
RAW-Dual [1]; [5]
  NF-kB SEAP reporter activity: 1.08

## COc1ccc2cccc(CCNC(C)=O)c2c1
RAW-Dual [1]; [4]
  NF-kB SEAP reporter activity: 0.972
RAW-Dual [1]; [5]
  NF-kB SEAP reporter activity: 0.963

## COc1ccc2cccc(CCNC(C)=O)c2c1 (library stock concentration (final ~1000-fold dilution): 10 mM)
RAW-Dual [2]; agonist: LPS (TLR4) 0.1 ug/mL
  NF-kB SEAP reporter activity: 1.33
RAW-Dual [2]; [6]
  NF-kB SEAP reporter activity: 1.09
RAW-Dual [2]; [7]
  NF-kB SEAP reporter activity: 1.03
RAW-Dual [2]; [8]
  NF-kB SEAP reporter activity: 1.19
